Compound activity from PubChem.
M1 ag = activates human CHRM1 receptor | CHO-K1 hM1, Fluo-8 calcium fluorescence, agonist mode; 0% DMSO, 100% acetylcholine EC100 | activation, % at 3 µM | AID 588814 | 360,000 compounds, 0.33% hits;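 active = activation above the run's mean compound activation plus 3 SD, cut at about 16% in these data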;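 note: peak over basal fluorescence ratio within a 140 s kinetic read after compound addition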
Target sequence (P11229 whole entry, looked up): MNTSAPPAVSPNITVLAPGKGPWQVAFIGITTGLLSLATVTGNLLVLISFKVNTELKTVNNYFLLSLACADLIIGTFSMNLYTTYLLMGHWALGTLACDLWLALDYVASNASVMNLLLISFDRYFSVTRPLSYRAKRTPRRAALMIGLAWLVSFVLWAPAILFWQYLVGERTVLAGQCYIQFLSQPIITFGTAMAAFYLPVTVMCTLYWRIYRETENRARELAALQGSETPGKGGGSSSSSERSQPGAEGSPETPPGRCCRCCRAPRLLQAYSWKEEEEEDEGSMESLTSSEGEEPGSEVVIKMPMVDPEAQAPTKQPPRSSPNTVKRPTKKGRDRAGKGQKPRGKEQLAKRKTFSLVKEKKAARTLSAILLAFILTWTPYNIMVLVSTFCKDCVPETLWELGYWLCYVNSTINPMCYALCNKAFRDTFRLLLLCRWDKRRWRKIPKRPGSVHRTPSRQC
CHO-K1 Ca antag = nonselective inhibitor or artifact in parental CHO-K1 cells. ATP-induced calcium, Fluo-8 fluorescence. inhibition, % at 3 µM. 360,000 compounds, 0.6% hits;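 active = inhibition above a per-plate cutoff, the plate's mean sample inhibition plus 3 SD, cut at about 24% in these data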;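 note: 0% = DMSO plus EC80 ATP and 100% = DMSO alone without ATP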
CHO-K1 Ca ag = counter-screen for M1 agonists: effect in parental CHO-K1 cells | Fluo-8 calcium fluorescence; scaled to maximal ATP response, vehicle zero | activation, % at 3 µM | 360,000 compounds, 0.48% hits; in the data active = activation above about 15%;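 note: untransfected CHO-K1 host cells lacking M1 receptor as counterscreen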
M1 antag = human CHRM1 antagonism | 360,000 compounds, 1.3% hits | inhibition, % at 3 µM | CHO-K1 hM1, Fluo-8 calcium fluorescence, ACh EC80 antagonist | P11229;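 active = percent inhibition above its own plate's cutoff, namely the mean of that plate's compound wells plus 3 SD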;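 note: peak over basal fluorescence ratio during 140 s after agonist addition; 0% = ACh EC80 plus DMSO and 100% = DMSO alone without agonist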
CHRM1 PAM = potentiates human M1 receptor response to acetylcholine | activation, % at 3 µM | P11229 | CHO-K1 hM1, Fluo-8 calcium fluorescence, ACh EC20; 0% = ACh EC20, 100% = maximal ACh | AID 588819 | 360,000 compounds, 0.088% hits; in the data active = activation above about 19%, passing the limit was not always enough
M1 PAM parental = nonselective activator or artifact in parental CHO-K1 calcium assay; 360,000 compounds, 0.02% hits; ATP EC20, Fluo-8 calcium fluorescence; 0% at ATP EC20, 100% at ATP max; activation, % at 3 µM;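 active = activation above the run cutoff, the mean activation of all test compounds plus 3 SD, cut at about 40% in these data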;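 note: peak over basal fluorescence ratio in a 140 s read after ATP addition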
* = called active by the depositor; . = no result shown. Shown are actives, neighbours in structure and some others; about 2.4% of the full set was active somewhere.

SMILES	M1 ag	CHO-K1 Ca antag	CHO-K1 Ca ag	M1 antag	CHRM1 PAM	M1 PAM parental
Cc1ccc(Cl)c2c1=NC(=O)C=2c1[nH]c(=S)[nH]c1O	1	5	17*	8	0	12
COc1ccccc1-c1nc2cc3ccccc3cc2nc1-c1ccccc1OC	-7	-4	0	2	6	15
CCOC(=O)N1CCC(NC(=O)C2CCN(Cc3nc(-c4ccc(CC)cc4)oc3C)CC2)CC1	-10	2	0	-23	5	12
N#Cc1ccsc1NC(=O)CN(Cc1ccccc1)Cc1ccccc1	-8	-19	1	-8	9	44*
Cc1ccc2sc(NC(=O)CN3C(=O)CCC3=O)nc2c1C	0	29*	1	0	6	-6
COc1ccc(OC)c(CN2CCN(C(=O)c3cccc4ccccc34)CC2)c1	-1	-6	2	-1	-4	11
Cc1ccc(-c2c[n+]3c(n2-c2ccccc2)SCC3)cc1	-8	-6	1	54*	-21	13
On1ccccc1=S	1	25*	3	-1	0	18
CC1CCN(C(=O)c2ccc(CSc3nc4ccncc4n3Cc3ccc(F)cc3)cc2)CC1	-12	4	1	38*	-27	13
COc1ccccc1CNc1nc(NCCNC(C)=O)c2sccc2n1	-8	-4	1	-19	5	18
CC[C@H](C)[C@@H](C(=O)N1CCNCC1)n1cc([C@@H](N)CO)nn1	-1	-6	1	1	0	-5
Brc1cc2c(cc1Br)OCCOCCOCCOCCO2	-7	0	1	-9	2	9
COC(=O)C1CCN(Cc2ccc(C)cc2)CC1	-6	4	-1	-17	10	0
O=C1NC[C@H](CCCCN2C[C@H](Cc3ccccc3)N(CC3CCCCC3)C(=O)C2=O)N(CCc2ccc(O)cc2)C1=O	.	-21	1	.	.	26
CCCS(=O)(=O)N1CCCC(C(=O)NCCN(Cc2ccccc2)C(C)C)C1 (stereo unspecified)	-6	32*	-1	28	-10	-6
O=C(O)CC(Cc1ccccc1)c1ccc2c(c1)OCO2 (stereo unspecified)	-4	33*	0	13	-1	-10
C[C@@H]1CC[C@H](Cc2ccc(-n3cccc3)cc2)N1C(=O)OC(C)(C)C	-2	-24	0	-13	5	16
COc1ccc(C2CCCN2C(=O)Nc2cccc(C(C)=O)c2)cc1OC (stereo unspecified)	0	26*	0	22	-6	-6
CCn1c(SCC(=O)NC2CC2)nnc1C(C)Oc1ccccc1 (stereo unspecified)	2	10	0	4	7	-24
CCOC(=O)N1CCC(N2Cc3cccc(C(=O)NC(C)c4ccc5c(c4)OCCO5)c3C2=O)CC1 (stereo unspecified)	-11	42*	-1	-13	0	-7
CC(C)Oc1ccc(OCCCN2CCCCCC2)cc1	-7	-2	0	36*	-20	7
N#C/C(=C\c1ccc(N2CCOCC2)o1)C(=O)Nc1ccc(O)cc1	10	5	16*	9	-6	3
O=C(CCc1nc(-c2ccc(Cl)cc2)no1)NC1CCCCC1	1	5	17*	1	-2	2
O=C(NCc1ccco1)Nc1cccc([N+](=O)[O-])c1	0	-12	7	-7	1	4
Cc1cccn2c(=S)[nH]nc12	0	26*	0	10	-4	-13
SMILES	M1 ag	CHO-K1 Ca antag	CHO-K1 Ca ag	M1 antag	CHRM1 PAM	M1 PAM parental
CC(C)(C)c1ccc(OCCCN2CCCC2)cc1	-8	-3	2	-17	5	17
CN(C)c1ccc(/C=C(/C#N)C(=O)Nc2nc3c(s2)CCN(Cc2ccccc2)C3)cc1	19*	14	12	24*	-15	-3
Cc1cc2sc3ccc(C#CC4(O)CCCCC4)cc3c(=O)c2cc1C	-6	-15	0	10	-2	12
Clc1ncccc1OCc1ccccc1	-3	-16	2	-8	5	15
CCOCCCNS(=O)(=O)c1cc2[nH]c3c(c2cc1C)C(=O)CC(C)(C)C3	-6	-15	4	-3	4	12
COC(=O)[C@H](CCSC)NC(=O)NCCC1=CCCCC1	-5	-6	1	18	-10	-6
Cc1ccc(C(=O)NCCSc2c(C)[nH]c3ccccc23)cc1[N+](=O)[O-]	-4	5	5	14	-15	-3
CC1CCN(Cc2ccc(NC(=O)C3CCN(c4nnc(-n5cccc5)s4)CC3)cc2)CC1	-14	-6	0	97*	-35	6
COCCN(Cc1ccccc1)C(=O)Cc1ccc(OC)c(S(=O)(=O)N2CCOCC2)c1	-1	-7	2	-10	4	12
CN1CCN(c2ccccc2NC(=O)c2cccs2)CC1	-6	-8	1	17	-9	9
CCCCOc1ccc(S(=O)(=O)Nc2cccnc2)cc1	-1	6	30*	27	-17	2
O=c1c(Cl)c(Cl)cnn1Cc1nnc(-c2ccccc2Br)o1	86*	95*	71*	94*	-35	-7
Cc1cc2oc(C(=O)Nc3ccc(S(N)(=O)=O)cc3)c(C)c2cc1Cl	-3	28*	-1	2	-6	-11
NNC(=O)c1nnn(-c2nonc2N)c1-c1cccs1	2	-20	1	-29	22*	9
O=C(O)Cn1c(P(=O)(O)c2ccccc2)nc2ccccc21	-2	-7	0	-3	6	11
CCOc1ccc(CCNC(=O)COC(=O)c2cccc(N(C)C)c2)cc1OCC	-2	-4	0	-18	13	8
C=CCn1c(C)c(C(C)=O)c(N2CCCC2)nc1=S	-6	0	0	98*	-20	1
Cc1ccc(S(=O)(=O)NC2=NCN(C3CCN(Cc4ccccc4)CC3)CN2)cc1	-5	-10	0	29*	-16	13
Cc1ccccc1NC(=O)C1CCCN(c2nnc(N3CCCC3=O)s2)C1 (stereo unspecified)	-4	26*	0	-1	-1	-12
